Screening results (PubChem BioAssay)
IP6K1 inh: blocks human inositol hexakisphosphate kinase 1; AID 1645851; Q92551; activity change, % (series mostly up to about 58 µM); IP6K1 kinase, ADP-Glo luminescence, 2 h; stronger effect = lower value; 140,000 tested, 0.81% active; in the data active means activity change below about -25%; further: on the % scale 0 is the no-effect control and ±100 the full control effect
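ADP-Glo luminescence measures ADP made by human IP6K1 during a 2 h RT reaction with ATP/IP6 (mix at 1.3 mM/130 uM); top library doses 57.5 and 19.1 uM final.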
KDM5B inh: blocks human KDM5B histone demethylase activity; Q9UGL1; KDM5B demethylase, FDH-coupled NADH fluorescence (FDH is formaldehyde dehydrogenase); Potency, µM (titrated, usually from 57.7 µM), hits mostly inhibitors; 220,000 tested, 2.6% active; active means well fitted inhibition curve with a large enough effect; inconclusive means small, poorly fitted or top-dose-only effect; inactive means no such curve, though single readings can be large or run the other way; further: potency means the concentration at half of the fitted maximal effect; 0% is about no effect; nearly all actives have a fitted effect of over 70% in size
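Inhibition is measured as reduced NADH fluorescence generation from FDH coupling to formaldehyde release. Truncated KDM5BΔAP at 200 nM final acts on H3K4me3 peptide (12.5 µM in substrate mix) in pH 7.5 HEPES buffer with Tween-20, 30 min, room temperature.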
Numbers without * were called inactive. An excerpt weighted towards active compounds, which were near 2.8% of everything screened.

Screening Cc1cc(-c2cnc3[nH]cc(CC(=O)NCc4cccnc4)c3c2)ccn1 returned IP6K1 inh -3 and KDM5B inh inactive.
Screening CCCCCNC(=O)c1nc2cccnc2n(Cc2ccc(OC)cc2)c1=O returned IP6K1 inh -12.
CN(Cc1ccccc1F)c1ccc(S(N)(=O)=O)cn1 was read as KDM5B inh inactive.
For COCc1ccc2c(c1)c(OC(C)(C)C(=O)NC1CCC(O)CC1)nn2CCC(C)C (centres undefined) the results were IP6K1 inh 6 and KDM5B inh 32µM*.
c1ccc(CN2CCNc3cnc(-c4ccc(N5CCOCC5)cc4)cc3C2)cc1 was read as IP6K1 inh 0 and KDM5B inh 35µM*.
O=C(NCCc1ccccc1F)c1ccc2nnc(Cc3ccc(Cl)cc3)n2c1 was read as IP6K1 inh 2.
O=C(NC1CC(c2cc(NCCO)ncn2)C1)c1cc2ccccc2[nH]1 (centres undefined) was read as IP6K1 inh 9 and KDM5B inh 28µM*.
`COc1ccc(C(=O)Nc2ccc(-c3noc([C@@H]4CCCN4CCCc4ccccc4)n3)cn2)cc1` gave IP6K1 inh 12 and KDM5B inh 25µM*.
Screening Cc1nn(C)c(C(=O)N[C@H]2CCOC[C@H]2C2CCOCC2)c1Cl returned IP6K1 inh 10 and KDM5B inh inactive.
O=C(NCc1ccc(C(F)(F)F)cc1)C1(c2ccc(Cl)cc2)CCOCC1 was read as IP6K1 inh 10.
Screening C[S+](=O)([O-])c1ccc(-c2cc3c(cn2)CN(Cc2ccccc2)CCN3)cc1 returned IP6K1 inh -19 and KDM5B inh 28µM*.
CCOC(=O)[C@@H]1CN(C(=O)OCC)[C@H]2c3cccc(C)c3O[C@@H]12 was read as IP6K1 inh 5.
Screening Cc1ccc(Nc2ccnc(N3CCCC3C(=O)N3CCN(Cc4ccccc4)CC3)n2)cc1 (centres undefined) returned IP6K1 inh 2.
Screening COc1ccc(Nc2ccnc(N3CCCC3C(=O)NCc3ccc(C(F)(F)F)cc3)n2)cc1 (centres undefined) returned IP6K1 inh -2.
Cc1ccc(C(=O)N2CCC(C(=O)N3CCC(c4nc5ncccc5[nH]4)C3)CC2)cc1 (centres undefined) was read as IP6K1 inh 10.
Screening COc1nccnc1NC1CCN(C(=O)c2c[nH]c3ccccc23)CC1 returned IP6K1 inh -3 and KDM5B inh inconclusive.
Cc1ccc(/C=C/c2nc3ccccc3n2S(=O)(=O)c2ccc(Br)cc2)cc1 was read as IP6K1 inh 1 and KDM5B inh inconclusive.
`Cc1cc(Nc2ncc(Cl)c(Nc3ccccc3S(=O)(=O)C(C)C)n2)c(OC(C)C)cc1C1CCNCC1` gave IP6K1 inh -9.
COc1ccc(CC(=O)NC2CCN(c3ccnc4ccnn34)C2)cc1 (centres undefined) was read as IP6K1 inh 15.
Screening CCn1cnc2c1c(=O)n(CC(=O)OCCOc1cccc(Cl)c1)c(=O)n2Cc1ccccc1 returned KDM5B inh inactive.
`CCCOc1nccnc1NC1CCN(C(=O)c2ccncc2)CC1` gave IP6K1 inh -1 and KDM5B inh 28µM*.
Cc1nn2c(c1-c1ccccc1-c1ccccc1)N(C(=O)COc1ccccc1)CCC2 was read as IP6K1 inh 17 and KDM5B inh inactive.
O=C(NCc1ccccc1F)C1CCCCN1Cc1ccc(-c2ccsc2)cc1 (centres undefined) was read as IP6K1 inh -10.
Screening COC(=O)COc1cccn2c(=O)c(-c3cc(C)n(-c4ccc(Cl)c(Cl)c4)n3)c(C)nc12 returned IP6K1 inh 3 and KDM5B inh 28µM*.
For CNC(=O)[C@@H](Cc1ccccc1)N1CCC[C@H]1C(=O)NCc1cccnc1 the results were IP6K1 inh 3 and KDM5B inh inactive.
For CC1(COc2cccnc2)COc2ccc(C(=O)NCc3ccc4c(c3)OCO4)cc2N1 (centres undefined) the results were IP6K1 inh -6 and KDM5B inh 16µM*.
O=C1CN(Cc2ccc(-c3cnc4c(OCc5ccccc5)nccn34)cc2)CCN1 was read as IP6K1 inh -8 and KDM5B inh 35µM*.
CC1(COc2cccnc2)COc2ccc(C(=O)NCc3cnccn3)cc2N1 (centres undefined) was read as IP6K1 inh -8 and KDM5B inh inactive.
Screening COc1ccccc1-c1cc2c(ccn2C)c(C(=O)NCCc2cnc[nH]2)n1 returned IP6K1 inh 1 and KDM5B inh 40µM*.
For COc1cccc(CCC(=O)NCc2nnc3cc(-c4nc(C5CC5)no4)ccn23)c1 the results were IP6K1 inh 10 and KDM5B inh 28µM*.
Screening COC(=O)c1c(-c2ccc(F)cc2)csc1NC(=O)CN1CCN(c2ccccc2)CC1 returned KDM5B inh inactive.
Screening CNC(=O)c1cc(C2CC2)nc2c1c(C1CCCN(C(=O)c3ccccc3F)C1)nn2C (centres undefined) returned IP6K1 inh -13.
`COc1cccc(OC)c1C(=O)N1CC(=O)N(CCOc2ccccc2)CC(O)C1` (centres undefined) gave IP6K1 inh -1.
CNC(=O)c1cc(C)nc2onc(C3CCCN(C(=O)Cc4ccc(OC)cc4)C3)c12 (centres undefined) was read as IP6K1 inh 1.
C[S+](=O)([O-])Nc1cccc(-c2cc3c(ccn3Cc3ccncc3)c(N3CCOCC3)n2)c1 was read as IP6K1 inh -20 and KDM5B inh 3.2µM*.
O=C(NC1CC1)c1nc(-c2ccc(F)cc2)c2cnccn12 was read as IP6K1 inh 0 and KDM5B inh 35µM*.
`CN(C)C(=O)c1cc2c(s1)CCC(C(=O)N1CCN(c3ccccn3)CC1)C2` (centres undefined) gave IP6K1 inh 8 and KDM5B inh 28µM*.
Screening O=C(Cc1ccccc1F)N1CCC2(CC1)CN(c1ccncn1)CC2CO (centres undefined) returned IP6K1 inh 41 and KDM5B inh inactive.
Screening COc1cccc(-c2cccc(CCOc3cnc4c(ccn4CC(=O)O)c3)c2)c1 returned IP6K1 inh 7 and KDM5B inh 32µM*.
`COc1ccc(-c2cc(C(=O)NCC(C)C)c3c(C4CCNC4)noc3n2)cc1` (centres undefined) gave IP6K1 inh 4 and KDM5B inh inconclusive.
Screening COc1ccc(-c2cc(N3CCCN(C(=O)c4ccccc4OC)CC3)n[nH]2)cc1 returned IP6K1 inh -13 and KDM5B inh inactive.
O=C(NCc1ccc(F)cc1F)C1CCN(C(=O)c2ccc(-c3cccs3)cc2)CC1 was read as IP6K1 inh -13.
For O=C(c1cccs1)N1CCC(O)(c2ccccc2)[C@H](N2CCCC2)C1 (some centres undefined) the results were IP6K1 inh 33 and KDM5B inh inconclusive.
COC1=C(c2ccc(F)cc2)C(=O)N(Cc2ccccc2)C1 was read as IP6K1 inh 11.
For CCC(CC)N(CC)C(=O)CC1COc2ccc(C(=O)N(C)C)cc2N1C (centres undefined) the results were IP6K1 inh 11 and KDM5B inh inactive.
Screening COc1cccc(-c2ccc(C(=O)NCCNC(=O)c3ccccc3F)cc2)c1 returned IP6K1 inh 18.
`Cn1cc(-c2nc(N3CCOCC3)cc3c2CN(c2ccccc2)C3=O)cn1` gave IP6K1 inh 16 and KDM5B inh 20µM*.
